The sample as a whole holds a higher share of hits than the screen did.
TbREL1 inh = TbREL1 RNA ligase inhibitors, primary screen, biochemical, FRET fluorescence; RNA-editing ligase 1, mitochondrial (Trypanosoma brucei brucei), P86926; TbREL1 RNA ligation; inhibition, % at 9.66 µM; 89,000 tested, 0.49% active; AID 1117264, 2014;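 active means inhibition above the mean inhibition across all screened compounds plus 3 SD, cut at about 11% in these data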;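 further: 0% = plate median of test wells and 100% = NSC42067 control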
Target sequence (P86926 whole entry, looked up): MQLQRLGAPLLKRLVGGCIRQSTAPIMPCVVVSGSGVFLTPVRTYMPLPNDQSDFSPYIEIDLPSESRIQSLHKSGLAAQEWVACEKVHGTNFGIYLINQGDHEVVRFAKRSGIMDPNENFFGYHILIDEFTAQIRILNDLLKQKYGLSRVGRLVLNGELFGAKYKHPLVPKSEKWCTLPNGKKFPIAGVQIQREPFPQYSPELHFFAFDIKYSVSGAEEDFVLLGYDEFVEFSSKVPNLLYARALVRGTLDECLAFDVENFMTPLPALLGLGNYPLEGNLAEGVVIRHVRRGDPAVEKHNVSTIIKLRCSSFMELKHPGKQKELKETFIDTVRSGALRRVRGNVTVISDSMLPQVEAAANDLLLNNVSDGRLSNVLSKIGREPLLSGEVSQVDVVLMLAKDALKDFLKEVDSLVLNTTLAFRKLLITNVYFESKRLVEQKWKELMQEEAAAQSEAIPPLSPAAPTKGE
TbREL1 conf = TbREL1 RNA ligase inhibitors, confirmation, biochemical, FRET fluorescence, triplicate | shares compounds with TbREL1 inh | TbREL1 RNA ligation | inhibition, % at 9.66 µM | 390 tested, 37% active;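 active means mean inhibition across replicates above a set limit taken from the earlier primary screen, cut at about 11% in these data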;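 further: 0% = REL1 with substrate and DMSO and 100% = REL1 plus control inhibitor NSC42067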
The depositor's hits bear a star.

SMILES	TbREL1 inh	others
O=C(NCc1ccccc1)OC1CCC12CCC(c1ccccc1)CC2 (centres undefined)	-2
COC(=O)C1CCN(C(=O)C2CC(=O)N(c3ccc(OC)cc3)C2c2ccc(OC)cc2)CC1 (centres undefined)	0
COC(=O)C1=C(C)N(Cc2ccccc2C(F)(F)F)C(=NCc2ccc(OC)cc2)NC1c1cccc(Cl)c1 (centres undefined)	19*	TbREL1 conf=18*
O=S(=O)(c1cc(Cl)cc(Cl)c1)N1CCN(c2nc(-c3cccs3)nc3ccccc23)CC1	12*	TbREL1 conf=6
COc1ccc(S[C@]2(C(=O)N3CCOCC3)CC(=O)N[C@@H]2c2ccc(OC)cc2)cc1	-4
COc1ccc(C2C(C(=O)NCc3ccccn3)c3cc(OC)c(OC)cc3C(=O)N2C)cc1 (centres undefined)	-1
Cc1ccc(NC(=O)C2CCCN(c3nnc(-n4cccc4)s3)C2)c(C)c1 (centres undefined)	-4
COc1ccc(-c2cc(C(=O)N=Nc3c(O)[nH]c4ccccc34)[nH]n2)cc1	5
COC(=O)Cn1nc(-c2ccccc2)c2cccc(C(F)(F)F)c21	3
CC(C)(C)c1ccc(-c2noc(CCC(=O)NC3CC3)n2)cc1	-3
CCCC[C@H](C(=O)N(CC)c1ccccc1)[C@@H](O)c1ccc(Cl)cc1	0
COC(=O)C1=C(C)N(Cc2ccc(F)cc2)C(=S)NC1c1cccc(F)c1 (centres undefined)	-6
CN(C(=O)CSc1ncnc2sccc12)c1c(N)n(Cc2ccccc2)c(=O)[nH]c1=O	12*	TbREL1 conf=2
COc1cccc2sc(N(CCCN(C)C)C(=O)c3ccc(S(=O)(=O)N4CCc5ccccc5C4)cc3)nc12	5
CCCC1CCC2(CCCN2CCOC(=O)Nc2ccccc2C)CC1 (centres undefined)	0
CCOC(=O)[C@@]12CCC3=C1N(CCC3)C(=O)[C@H](CC(=O)NCc1cccc3ccccc13)C2	-2
Cc1cc(Oc2cccnc2)ccc1NC(=O)Cc1c(C)[nH]c2ccccc12	-3
CCOC(=O)Cn1c(=NC(=O)c2cccs2)sc2cc(C(=O)OC)ccc21	10
COCCN(C(=O)/C=C/c1ccccc1)c1c(N)n(Cc2ccccc2)c(=O)[nH]c1=O	2
Cc1oc2c(c1C(=O)c1ccccc1)C(=O)C(=O)c1ccccc1-2	29*	TbREL1 conf=66*
C/C=C(/C)C(=O)Nc1cccc(C2=NOC3(C2)C[C@H](C(N)=O)N(C(=O)c2ccccc2)C3)c1 (some centres undefined)	-2
COc1ccc(OC)c(S(=O)(=O)N2CCCC(C(=O)Nc3c(C)n(C)n(-c4ccccc4)c3=O)C2)c1 (centres undefined)	0
O=S(=O)(c1cc(C(F)(F)F)ccc1Cl)N1CCN(c2ncnc3ccccc23)CC1	-2
Cc1ccccc1NC(=O)OCCN1CCCC12CCC(c1ccccc1)CC2 (centres undefined)	-3
c1ccc(-c2c(-c3ccccc3)n(Cc3ccco3)c3ncnc(NCCCn4ccnc4)c23)cc1	-2
SMILES	TbREL1 inh	others
C=CCn1c(SCc2ccc(C#N)cc2)nnc1-c1ccco1	0
CCN1C(=O)N[C@@H](c2cccc(C(F)(F)F)c2)C(C(=O)OC)=C1C	1
C[C@H]1[C@@H](OC(=O)Nc2ccc(Br)cc2)CC[C@@]23CCCN2C(=O)CCC[C@@H]13	0
O=C(Cc1ccc2c(c1)OCO2)N1CCC(n2nc(-c3ccccc3)oc2=O)CC1	0
O=C(Cn1nc(-c2ccccc2)ccc1=O)NCCc1cccc(F)c1	-2
Cc1ccc(O)c(NC(=O)c2cccc(S(=O)(=O)N3CCCCC3)c2)c1	-4
COC(=O)C1=C(C)N(Cc2ccccc2C(F)(F)F)C(=NCc2ccc(C(F)(F)F)cc2)NC1c1cccc(F)c1 (centres undefined)	14*	TbREL1 conf=22*
O=C(c1cc2ccccc2o1)N1CCN=C1SCc1cccc(F)c1	0
NC(N)=N/N=C/c1ccc(OCc2ccccc2)c(OCc2ccccc2)c1	12*	TbREL1 conf=10
CCC[C@H]1[C@@H](OC(=O)NCc2cccnc2)CC[C@@]23CCCN2C(=O)CCC[C@@H]13	0
O=C(O)COCC(=O)Nc1ccc(-n2cnnn2)cc1	12*	TbREL1 conf=7
Cc1ccc(C(=O)N/C(=C\c2ccc(-c3cccc([N+](=O)[O-])c3)o2)C(=O)NC(C)(C)C)cc1	-2
O=C(NCc1c(F)cccc1F)C1CCCN(c2ncccn2)C1 (centres undefined)	2
Nc1[nH]c2cc(C(F)(F)F)ccc2c1C(=O)NC1CCCCC1	3
CCOC(=O)[C@]12CCCC=C1N(Cc1ccc(OC)cc1)C(=O)[C@@H]2CC(=O)N1CCCCC1	-3
O=C(N/C(=N\O)c1ccccc1)Nc1ccc(Cl)cc1	1
COC(=O)[C@]12C[C@H](CC(=O)N3CCOCC3)C(=O)N(Cc3ccco3)C1=C[C@H](C1CCCC1)O[C@@H]2C	-3
Cc1cc(C)n(CC(=O)N/N=C/c2ccc([N+](=O)[O-])s2)n1	2
O=C(O)CCC(=O)Nc1cccc2cccnc12	11*	TbREL1 conf=5
Cc1ccsc1-c1nc(C(N)=O)c2[nH]c(=O)n(-c3ccc(Cl)cc3)c2n1	27*	TbREL1 conf=0
O=C(CN1CCN(S(=O)(=O)c2ccc(F)cc2)CC1)Nc1ccccc1C(=O)NC1CC1	-1
c1nc(NC[C@@H]2CCCO2)c2cc(-c3ccc4c(c3)OCO4)ccc2n1	-1
O=C(CSc1nc2ccccc2[nH]1)NN=Cc1c(F)cccc1Cl	1
C=C1C(=O)[C@]23C[C@H]1CC[C@H]2[C@]1(C)CCC[C@@](C)(C(=O)OC)[C@H]1C[C@@H]3O	2
O=C(N/N=C/c1ccccn1)c1cccs1	12*	TbREL1 conf=6
SMILES	TbREL1 inh	others
COc1cc(NC(=O)c2cnc(N)s2)cc(C(=O)Nc2cccc(C(F)(F)F)c2)c1	32*	TbREL1 conf=21*
Cc1cccc(C(=O)Nc2c(-c3ccccc3)nc3ncccn23)c1	2
O=c1cc(CN2CCc3ccccc32)nc2sccn12	15*	TbREL1 conf=22*
CC(C)(C)CCNc1nc(-c2ccccn2)nnc1-c1ccccc1	-2
O=C(NCc1ccccc1)Nc1ccccc1C(=O)N1CCCC1	-1
COC(=O)C1=C(C)N(Cc2ccccc2C(F)(F)F)C(=NCc2ccc(C(F)(F)F)cc2)NC1c1ccc(C(F)(F)F)cc1 (centres undefined)	25*	TbREL1 conf=23*
COc1ccc(NC(=O)c2ccc(-c3ccc([N+](=O)[O-])cc3)o2)cc1	-1
Cc1nn(C)c(C)c1NC(=O)C12CC3CC(CC(C3)C1)C2	2
CC(C)CC(O)(CC(C)C)c1cn(C(=O)N(c2ccccc2)c2ccccc2)nn1	-1
Cc1ccc(CNC(=O)O[C@H]2CC[C@@]34CCCN3C(=O)CCC[C@H]4C2)o1	-5
CC(C)(C)Sc1ccc(N)nc1	39*	TbREL1 conf=5
CCN(CC)C(=O)O[C@H]1CC[C@@]23CCCN2C(=O)CCC[C@H]3C1	7
CCN1C(=NCCOC)N[C@@H](c2cccc(C(F)(F)F)c2)C(C(=O)OC)=C1C	6
CCOc1cc(NC(=O)CCl)c(OCC)cc1NC(=O)CCl	12*	TbREL1 conf=6
Cc1ccc(S(=O)(=O)NCC2Cc3ccccc3N2S(=O)(=O)c2ccc(C)cc2)cc1 (centres undefined)	-3
O=C(C1CCN(c2cncnc2)CC1)N1CCCC1	-6
